Assay outcomes (PubChem BioAssay)
NS1 function inh: blocks influenza NS1 protein function | Potency, µM (doses to about 46.1 µM) | hit rate 0.4% among 270,000 | AID 2326; calls by dose curve; further: actives are rising curves; nearly all actives have a fitted effect of over 50% in size
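OD600 was taken as the measure of yeast growth restored by compound in an NS1-expressing S. cerevisiae strain. Cells had been washed out of glucose medium and diluted 1:100 into galactose -URA medium, pH 6.0.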
Pf growth 48h: inhibits P. falciparum growth in the first generation, 48 h; P. falciparum luciferase growth in erythrocytes, 48 h; Potency, µM (doses to about 28.7 µM), usual class: inhibitors; hit rate 5.9% among 310,000
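Read-out is firefly luciferase luminescence from an integrated reporter in P. falciparum, so falling signal marks reduced parasite growth. Infected erythrocytes were at 2% hematocrit and 0.1% parasitemia (final) in Albumax-supplemented RPMI 1640.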
HCV inhibitor: blocks hepatitis C virus | Huh7.5.1 HCVcc-Cre infection, luciferase reporter, 44 h | Potency, µM (top dose mostly 41.8 µM), most hits filed as inhibitors | hit rate 3.4% among 340,000 | AID 651820
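Antiviral activity was scored by luciferase reporter output from cells infected with HCVcc-Cre (~0.5 moi) in presence of compound, 44 h infection period, cells seeded 1,000/well 4 h prior.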
AMA1-RON2 inh: inhibitors of Plasmodium falciparum AMA1-RON2 interaction; hit rate 0.2% among 360,000; AlphaScreen AMA1-biotinylated RON2 peptide binding; Potency, µM (series often up to 58.2 µM), most hits filed as inhibitors; further: nearly all actives have a fitted effect of over 45% in size
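AMA1 (3D7) with his tag at 25 nM final met compounds first, then biotinylated RON2 peptide at 25 nM; detection used donor plus acceptor beads, 10 µg/mL apiece, read by AlphaScreen after 30 min at room temperature.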
Pf growth 96h: inhibits malaria parasite growth, 96 h; P. falciparum luciferase reporter growth, 96 h; Potency, µM (highest dose often 28.7 µM), usual class: inhibitors; hit rate 6.9% among 320,000
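96 h incubation, 37 C, 5% CO2, of luciferase-reporter P. falciparum-infected RBCs (2% hematocrit, 0.05% parasitemia final) with test compounds; endpoint luminescence.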
SARS PLpro yeast: inhibitors of SARS-CoV papain-like protease in yeast. S. cerevisiae expressing SARS-CoV PLpro, growth rescue. hit rate 0.19% among 330,000. Potency, µM (top dose mostly 32.9 µM), hits mostly activators; calls by dose curve; further: nearly all actives have a fitted effect of over 55% in size
A number is an active result; – = inactive; ? = inconclusive; · = not tested or not shown; [ ] = dose if it differs, or a comment. Compounds with a hit are over-represented: about 12% of the library has one in this group of screens. Unless noted, the call rests on the fitted dose curve; in most records, active means well fitted curve in the direction sought with a large enough effect; inconclusive means small, poorly fitted or top-dose-only effect, or another doubt; inactive means no such curve, though single readings can be large; an effect the other way counts as inactive or inconclusive.

SMILES	NS1 function inh	Pf growth 48h	HCV inhibitor	AMA1-RON2 inh	Pf growth 96h	SARS PLpro yeast
O=C(COC(=O)CNC(=O)c1ccc(Cl)cc1Cl)NNC(=O)c1ccccc1F	·	·	–	–	·	–
O=C(Cc1c(F)cccc1Cl)NNC(=O)c1ccc(Br)s1	·	·	–	–	·	–
Cc1ccc(S(=O)(=O)N2CCC(C(=O)N3CC(C)OC(C)C3)CC2)cc1 (configuration not stated)	–	–	–	–	?	–
CC(C)c1ccc(OCC(=O)NNC(=O)c2cnccn2)cc1	–	?	–	–	10µM	–
COc1ccc(-c2c(S(=O)(=O)c3ccccc3)cnn2-c2ccccc2)cc1	–	?	–	–	6.6µM	–
COc1ccc(NC(=O)CCN2C(=O)NC3(CCCC3)C2=O)cc1Cl	·	–	–	–	–	–
Cc1nn(C)c(C)c1/C=C/C(=O)c1ccc(Cl)cc1Cl	·	?	7.94µM	–	–	–
CC(C)(CC(=O)OCC(=O)Nc1ccccc1F)CC1=NS(=O)(=O)c2ccccc2N1	–	?	–	–	12µM	–
FC(F)(F)c1ccccc1Cc1c(-c2cccc(Cl)c2)nc2c3ccccc3ccn12	·	·	·	–	·	·
Cn1c(=O)c2c(nc(CN3CCN(C(c4ccccc4)c4ccccc4)CC3)n2CC(N)=O)n(C)c1=O	–	·	–	–	?	–
CC(C)(C)c1cc(NC(=O)CSc2nncs2)n(-c2ccccc2)n1	–	–	?	–	–	–
CCN(CC)CCN1C(=O)C(=O)/C(=C(/O)c2ccc(OC)cc2)C1c1ccco1 (configuration not stated)	–	–	–	–	0.928µM	–
CN(Cc1ccccc1)C(=O)[C@@H]1CCCN1C(=O)[C@@H]1CCCN1C(=O)OC(C)(C)C	·	·	·	–	·	·
CCCC(C(=O)Nc1ccc(S(=O)(=O)N2CCOCC2)cc1)c1ccccc1 (configuration not stated)	·	13.1µM	–	–	9.28µM	–
Cn1nc(-c2ccc(Cl)cc2)c2cc(C(=O)N3CCOCC3)sc21	–	·	–	–	–	–
CC(=O)c1cccc(NC(=O)COc2ccc3oc(=O)cc(C)c3c2)c1	–	?	16µM	–	?	–
COCCn1c(C)cc(C(=O)COC(=O)c2ccc(Cl)c(S(N)(=O)=O)c2)c1C	·	–	–[8.37 µM]	?	–	–
O=C(Oc1c(Cl)cc(Cl)c2cccnc12)c1ccco1	–	?	?	–	·	–
Cn1c(CC(=O)Nc2ccccc2)cc2ccccc21	–	–	–	–	–	–
CCOc1ccc(N(CC(=O)Nc2ccc3c(c2)OCCO3)S(=O)(=O)c2c(C)noc2C)cc1	–	·	–	–	10µM	–
Cc1ccc(C)c(S(=O)(=O)N2CCCC2CNC(=O)c2ccc([N+](=O)[O-])cc2)c1 (configuration not stated)	·	10µM	11µM	–	?	–
CCOC(=O)N1CCN(C(=O)C2CCC(=O)N(Cc3cccc(C(F)(F)F)c3)C2)CC1 (configuration not stated)	–	?	·	–	?	–
O=C(Cn1ncc2c3ccccc3n(Cc3ccc(F)cc3)c2c1=O)N1CCN(c2ncccn2)CC1	–	9.3µM	?	–	–	–
CCOC(=O)c1sc(Nc2nc3cc4c(cc3s2)OCO4)cc1C	?	8.3µM	?	–[11.6 µM]	9.3µM	–
Cc1csc2ncc(C(=O)Nc3ccon3)c(=O)n12	–	–	–	–	2.6µM	–
SMILES	NS1 function inh	Pf growth 48h	HCV inhibitor	AMA1-RON2 inh	Pf growth 96h	SARS PLpro yeast
CCCCN1C(=O)c2ccc(C(=O)NC3(C)CCS(=O)(=O)C3)cc2C1=O (configuration not stated)	·	–	–	–	–	–
CCCOc1ccc(NC(=O)c2cc3cc(C)ccc3[nH]2)cc1	–	–	–	–	11.7µM	–
O=S(=O)(Nc1nc2ccccc2nc1-[n+]1cccc(N=C([O-])c2ccc(Cl)cc2)c1)c1ccccc1	–	?	–	–	8.28µM	–
COc1ccc(-c2nnc3sc(-c4cccs4)nn23)cc1OC	–	–	–	–	11.7µM	–
CC1CCCCN1CCCNc1ccc(C(CC(N)=O)NC(=O)Cc2cccc3ccccc23)cc1[N+](=O)[O-] (configuration not stated)	–	?	–	–	2.08µM	–
COC(=O)CC1C(=O)NCCN1C(=O)CSc1nnc(Nc2ccc(OC)cc2)s1 (configuration not stated)	–	?	–	–	·	–
Cc1cc[n+]2n1CC(O)C2 (configuration not stated)	–	–	–	–	–	–
CCOC(=O)c1sc(NC(=O)C2CC(=O)N(c3ccc(C)cc3)C2)nc1C (configuration not stated)	–	–	–	–	–	–
O=C(CN1CCC(C(=O)c2cccc(Cl)c2)CC1)Nc1ccc(C(=O)O)cc1	–	–	–	–	–	–
CCCC(=O)O[C@]1(C(=O)CCl)[C@H](C)C[C@@H]2[C@H]3CCC4=CC(=O)C=C[C@]4(C)[C@@]3(F)C(=O)C[C@@]21C	·	?	·	·	1.9µM	·
CC(=O)c1c(C)[nH]c(C(=O)Nc2ccc(Cl)c(S(=O)(=O)N3CCOCC3)c2)c1C	–	4.1µM	?	–	4.1µM	?
CC(NC(=O)c1cccs1)C(c1cccs1)N1CCOCC1 (configuration not stated)	–	–	–	–	2.62µM	–
COc1ccc(NC(C)=O)cc1NC(C)C(=O)Nc1cc(C(F)(F)F)ccc1N1CCOCC1 (configuration not stated)	–	3.7µM	?	–	?	–
Cc1nc(N2CCN(Cc3ccc(Cl)cc3)CC2)c2oc3ccccc3c2n1	–	?	8.9µM	–	?	–
COc1ccc(C(=O)NCC(c2ccccc2)c2ccccc2)cc1S(=O)(=O)N1CCOCC1	·	·	–	–[11.6 µM]	·	·
COc1ccccc1NC(=O)N1CCCC1C(=O)NCc1ccccc1Cl (configuration not stated)	–	–	–	–	–	–
CC(C)c1ccc(C(C(=O)NC2CCCCC2)N(C(=O)c2ccccn2)c2cccnc2)cc1 (configuration not stated)	·	10µM	–	–	?	–
CN(C)CCOC(=O)C1(c2ccccc2)CCCC1	–	·	–	–	–	–
O=C(NCc1ccccn1)c1cc(Cl)ccc1OCc1ccccc1	–	?	?	–	–	–
COc1ccc(-n2nc(C(=O)NCC(=O)N3CC(C)CC(C)C3)c3ccccc3c2=O)c(OC)c1 (configuration not stated)	–	2.1µM	–	–	–	–
CC(=O)Nc1ccc(C(=O)OCC(=O)N2CCN(C(=O)c3ccco3)CC2)cc1	·	–	–	–	–	–
COc1cc(C2Nc3ccc4ccccc4c3C3=C2C(=O)CC(C)(C)C3)ccc1OC(C)C(=O)O (configuration not stated)	–	1.65µM	–	–	?	–
CCN1CCN(C(=O)C2CCN(S(=O)(=O)c3ccc4c(c3)NC(=O)C(C)S4)CC2)CC1 (configuration not stated)	–	?	–	–	2.9µM	–
